Experimental data as given in the supplement of paper PMC6555819.

Test system: VDR:RXRa (NR concentration 270 nM, RXRa partner concentration 90 nM)
Assay: PBM binding z-score (relative to random genomic background probes); higher = stronger binding; sequences stand for … in GC…GCGATTGACAGCGTAGAATGAAGG
Protocol: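 Protein-binding microarray (Agilent 4x180K custom design, double-stranded 60-nt probes: 5' GC cap, 34-nt variable region, 24-nt constant primer region; full probe sequence given). Purified or IVT nuclear receptor:RXRα heterodimers (3:1 NR:RXRα, mostly 270:90 nM) or homodimers were incubated for 1 h in PBS with 2% milk and no ligand, then detected with Alexa488 antibodies. Fluorescence from o1-orientation probes (~5 replicates averaged) was converted to z-scores against 500 random hg19 background probes. Variable regions are seed direct-repeat (DR0–DR5) sites, all their single-nucleotide variants and half-site ablations.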

Sequence | PBM binding z-score
ATCTCTTGGTAAAGATAGTTCAGTGAATGCAAAT | 0.811
CCGACTGGGCCAAGGTCATTGATCAGTCAAAGCA | 3
ACTATTAGTTGACTTAGGGCAACCGGTACGACGC | 1.16
CGTCCAAGGTCAAAGGTCAGTGGAGAGATGACGG | 6.82
AGAATGAGGGTAAGATCAGGGAAACAGAATACAT | -0.0914
CGTCCAAGGTGAAAGGTCAGTGAAGAGATGACGG | 3.69
TCTTGTAGATCAACAGGAGGTTATGAAAGATCGA | 0.761
TAGCCTGGGTCATTCAGGGGCCAGTATAGAAAGC | 2.82
AGTATGAGGTTATACGTAGATCAGGGAAGAAAGT | 1.34
ACTATTAGTTGACATAGGGCAACCGATACGACGC | 0.569
CGTCCAAGGTCAGCTGGTCAGTGAAAGCGACGTG | 2.66
TCTTGTAGATCAACAGGAGGCTAAGAAAGATCGA | -0.0159
TCTTGTAGATCAATAGAGGTCAAGAAAGTGCGCT | 4.77
TCGATTAGGTTAGTCGGGGCATTCAGCCAACATA | 2.14
CGTCCAAGGTCAGAGAGGTCTGTGAATGCCGAGT | 4.72
TCTTGTAGATCAGCAGGTTAAGAAAGCTGGCCAA | 0.357
TCTGCTAGGTCAAAGATGGTCAGCTAATCTGCTA | 1.68
TTTCGGAGGACACGAAGGTCAGAGCTTTCCAGAG | 2.47
TCACATAGGTAAAGGTGAAAGTCGAACGATATGA | 1.32
CAAACTAGGTCACTGAGGTCAAAGTCCGTGCGTA | 7.99

Sequence | PBM binding z-score
AGAATGATGTTACCAAAGATCAGGGAAACGCTTG | -0.205
CCGACTGGCGCAAGGTTACCATAACGCACAGCCA | 0.151
CCAGACCGGTGAAAGGTAACTCAGTCTGGTACGC | 0.137
TCTAGTTGGTCAAAGGTTACACACTCGAAATGCG | 3.11
GCGACTGGGGCAAAGCAGGTTAACATAAGGTTGG | 0.364
AGAATGAGGTTACCAAAGATGAGGGAAACGCTTG | 1.03
CGTCAAAGTTCAACTTAGGTAACGTAAAGCACGC | 4.56
CCTTACTGGTCACTCCAGGTTATAGCATCGGAGT | 0.952
TCTAGCAGGCCAGAGGGTCACTCTAGAGGTACGG | 0.978
CGAACTAGGTCATCCAGGAAAGTGAATACATTGA | 2.24
AGAACGAGGGCTCGCTGAGTTGATAGCAGAGTAG | -0.517
CCTACTGGGCCAAGAAAGGTCATTGATTCAGTGA | 3.68
CGTCCAAGGCCAAGGTCAGTGAAAGAGACTCGAA | 1.15
GCTATTGGTTGAAAGGGCAACCGAATGATTCTCG | 0.563
AGTCCAAGTTCATCTAGGTAACGTAAGATATGCT | 4.48
GCAAGCAGGCCATTTGGGTCACTCAATGACGGGC | 0.865
ATCGCTAGGTAAGACTCAGTTCAGTGAAGAACGC | -0.0263
CATACTGGGCCACGAAAGGTCATTGATTCAGTGA | 4.3
TGAATGATGTTATAAGATCAGGGAACGTTGCAAA | -0.175
AATACAGGGTCATCGTAGTCCAGAGTACGCACAG | 5.65
